# High-throughput results from PubChem BioAssay.
# This is a sample that favours compounds with a hit; in the whole collection about 18% have one here.
# DT40 TDP1 no CPT: qHTS for Inhibitors of human tyrosyl-DNA phosphodiesterase 1 (TDP1): qHTS in cells in absence of CPT. DT40 Tdp1-/- hTDP1 cells, no CPT, ATP luminescence, 48 h. 15% of 420,000 active. Potency, µM (titrated, usually from 46.2 µM), without a hit: at the top dose activity change, negative = growth inhibition, most hits filed as inhibitors; further: nearly all actives have a fitted effect of over 55% in size
#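 Growth kinetics read by CellTiter-Glo luminescence after ≥48 hr at 37 °C. Cells: DT40 Tdp1-/- stably carrying human TDP1, 400 per well, compound exposure in the absence of CPT (DMSO vehicle).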
# TDP1 cell CPT: growth inhibition of DT40 Tdp1-/-;hTDP1 cells with camptothecin (screen for TDP1 inhibitors); chicken DT40 Tdp1-/-;hTDP1 cells + 20 nM CPT, ATP luminescence, 48 h; Potency, µM (highest dose often 46.2 µM), inactives show at the highest dose activity change, negative = growth inhibition, hits mostly inhibitors; 12% of 420,000 active; further: nearly all actives have a fitted effect of over 55% in size
#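 Chicken DT40 Tdp1-/- cells complemented with human TDP1, 400 cells/well, exposed to compounds plus 20 nM camptothecin for at least 48 h at 37 C; viability read as ATP content by CellTiter-Glo luminescence.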
# TDP1 inh: inhibitors of human tyrosyl-DNA phosphodiesterase TDP1; Q9NUW8; recombinant TDP1, AlphaScreen DNA substrate cleavage; Potency, µM (titrated, usually from 130 µM), for the others: at the highest dose activity change, negative = inhibition, hits mostly inhibitors; 0.28% of 350,000 active; AID 485290; further: nearly all actives have a fitted effect of over 40% in size
#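 Signal: AlphaScreen proximity between streptavidin donor and anti-FITC acceptor beads on intact substrate. Reaction: Tdp1 1 nM, substrate 15 nM final, 5 min RT after 15 min compound preincubation.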
# GCN5L2 inh: inhibitors of human GCN5L2 histone acetyltransferase. Potency, µM (doses to about 58.9 µM), without a hit: at the highest dose activity change, negative = inhibition, usual class: inhibitors. AID 504327. GCN5L2 HAT assay, ThioGlo1 CoA-SH fluorescence. Q92830. 0.21% of 390,000 active
#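 Free CoA generated was detected with ThioGlo1 (50uM) fluorescence at Ex340nm/Em540nm, read immediately and after 20 min at room temperature. Enzyme, 20 nM in HEPES pH 7.5 buffer, saw compounds 15 min before adding 75uM H3(1-25) peptide and 70uM acetyl-CoA.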
# PLK1 PBD block: PLK1 (human) polo-box domain binding inhibition | Plk1 PBD binding of FITC phosphopeptide, fluorescence polarization | Potency, µM, for inactives: max response, negative = inhibition, usual class: inhibitors | 2.8% of 360,000 active | AID 720504; further: series mostly up to about 57 µM; nearly all actives have a fitted effect of over 65% in size
# VDR inhibitor: vitamin D3 receptor (human) inhibition; P11473; VDR-SRC2-3 peptide fluorescence polarization, 2 h; Potency, µM, inactives show max response, negative = inhibition, hits mostly inhibitors; 0.93% of 400,000 active
# Target sequence (P11473 whole entry, looked up): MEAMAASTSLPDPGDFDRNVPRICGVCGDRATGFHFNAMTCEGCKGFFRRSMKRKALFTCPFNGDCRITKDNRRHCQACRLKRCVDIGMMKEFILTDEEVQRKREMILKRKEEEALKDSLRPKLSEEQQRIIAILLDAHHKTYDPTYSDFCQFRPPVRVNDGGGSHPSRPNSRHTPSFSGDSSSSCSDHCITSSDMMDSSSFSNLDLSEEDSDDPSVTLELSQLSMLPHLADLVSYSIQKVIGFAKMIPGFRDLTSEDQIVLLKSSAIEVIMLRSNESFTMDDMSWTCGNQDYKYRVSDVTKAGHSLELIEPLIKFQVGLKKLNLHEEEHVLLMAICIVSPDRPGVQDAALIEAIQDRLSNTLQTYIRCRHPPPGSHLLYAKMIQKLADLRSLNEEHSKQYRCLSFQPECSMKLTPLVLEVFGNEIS
#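 The screen uses fluorescence polarization to detect compounds that interfere with recruitment of the SRC2-3 coactivator peptide to VDR; plates are read after 2 h at room temperature.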
# Starred values were filed as active, the others as inactive; ? = inconclusive; . = not tested or not shown; ! = not active in a repeat; [ ] = another dose, or the depositor's remark. The call rests on the fitted dose curve; in most records, active means well fitted curve in the direction sought with a large enough effect; inconclusive means small, poorly fitted or top-dose-only effect, or another doubt; inactive means no such curve, though single readings can be large; an effect the other way counts as inactive or inconclusive. On the % scale 0 is the no-effect control and ±100 the full control effect; potency means the concentration at half of the fitted maximal effect.
SMILES,DT40 TDP1 no CPT,TDP1 cell CPT,TDP1 inh,GCN5L2 inh,PLK1 PBD block,VDR inhibitor
COc1ccc2c(c1OC)C(=O)O[C@H]2C1c2c(cc3c(c2OC)OCO3)CCN1C (some centres not stated),?,16µM*!,12%[56.1 µM],8%,.,2%
Cc1c(NC(=S)N2CCN(c3ccc(F)cc3)CC2)c(=O)n(-c2ccccc2)n1C,10%,-4%,3%,2%,1%,-15%
C[C@H]1CN=C(Nc2ccccc2)N1CCCC1CCCC1,16µM*,18µM*,.,2%,?,-11%
Cn1cccc1-c1cc2n(n1)CCC(=O)N2CCCC(=O)NCc1cccc(Cl)c1,-24%,-29%,9%,-3%,.,9%
COc1cc(NC(c2ccccc2)c2ccccc2)cc(OC)c1OC,-20%,9%,-2%,-7%,-17%,-11%
N#C/C(=C\c1ccc(OCc2ccc(C(=O)O)cc2)cc1)C(=O)NCc1ccccc1,?,-13%,.,-4%,?,?
Cc1ccc(-c2nnc(SCC(=O)N3CC(C)CC(C)C3)o2)cc1C (configuration not stated),21µM*,26µM*,-8%,-4%,-12%,-15%
CSCC[C@@H](C(=O)NCCCCCCCCCCC(=O)N1CCN(C(=O)OC(C)(C)C)CC1)n1cc(CCO)nn1,15µM*,21µM*,.,-8%,2%,-3%
Cc1ccc(NC(=O)C2CCCN2S(=O)(=O)c2cccc3cccnc23)cc1 (configuration not stated),?,?,2%,1%,.,-2%
Cc1cc(C)cc(NC(=O)N2CCC3(CC2)Oc2ccccc2C(=O)N3Cc2ccccc2F)c1,?,?,1%,-8%,.,-3%
CCN(CC)c1ccc(NC(=O)CN2CCN(c3nc(C)cc(C)n3)CC2)cc1,16µM*,?,0%,-9%,-11%,-22%
COc1cc(NC(=O)C2CCN(S(=O)(=O)c3c(C)noc3/C=C/c3ccccc3F)CC2)cc(OC)c1OC,23µM*,?,2%,-4%,.,5%
O=C(NC1CCCc2ccccc21)c1ccccc1 (configuration not stated),?,-18%,0%,-1%,1%,9%
COc1cccc(-c2cc(NCc3ccccc3OC)ncn2)c1,?,4.1µM*,.,-22%,.,-21%
COc1ccc(C2CC(=O)Nc3c2c(=O)[nH]c2nc4ccccc4n32)cc1 (configuration not stated),.,.,7%,-4%,.,-4%
O=C(CNC(=O)c1ccccc1)NCC(=O)OCC(=O)c1ccc2ccccc2c1,-8%,?,0%,.,.,-18%
COc1ccc(CN2CCCC(c3nc(-c4ccncc4)ncc3-c3ccccc3)C2)cc1OC (configuration not stated),-3%,-5%[9.04 µM],.,.,.,.
CN1/C(=C/C(=O)c2nc(S(C)(=O)=O)ncc2Cl)C(C)(C)c2ccccc21,0.46µM*,0.58µM*,6%,-1%,?,50µM*
Cn1c(=O)c2c(nc(N3CCOCC3)n2CCc2ccccc2)n(C)c1=O,-8%,-23%,7%,-4%,-15%,2%
COc1cc(/C=C/c2nc3ccccc3c(=O)[nH]2)cc(Cl)c1O,-7%,1%,-16%,-3%,31%,-6%
COc1ccc([N+](=O)[O-])cc1NC(=O)c1cn(-c2ccc(C)c(C)c2)c(=O)c2ccccc12,-32%,-10%,-3%,-6%,0%,-12%
Oc1ccc2c(c1)OCO2,.,.,4%,.,.,.
CCOc1ccc(NC(=O)Cn2c(=O)n(Cc3ccc(C(=O)NCc4ccc(C)cc4)cc3)c(=O)c3ccccc32)cc1,15µM*,16µM*,2%,-2%,.,-27%
COc1ccc(CNC(=O)C2CCN(C(=O)N3CC(C)Oc4ccc(C)cc43)CC2)cc1 (configuration not stated),?,?,1%,-2%,.,21%
COCCn1c(SCc2ccc(OC)c(F)c2)nc2ccccc2c1=O,21µM*,16µM*,-5%,-13%,6%,1%
SMILES,DT40 TDP1 no CPT,TDP1 cell CPT,TDP1 inh,GCN5L2 inh,PLK1 PBD block,VDR inhibitor
CC(C)C(C)NC(=O)COC(=O)c1cc(S(=O)(=O)N(C)C)ccc1N1CCCC1 (configuration not stated),.,.,-5%,-6%,.,.
COc1ccc(Cl)cc1NC(=O)c1c(C(=O)Nc2cccc(C)c2C)sc2nc(C)cc(=O)n12,21µM*,?,5%,-3%,.,3%
CCCCc1nc2c(c3c1C[C@H](C)OC3)CN(C(=O)NCc1ccco1)CC2,.,.,14%[12.3 µM],.,.,.
O=C(NCc1ccccc1F)c1sc2ncccc2c1-n1cccc1,?,23µM*,11%,0%,.,-6%
CCN1CCN(C(=O)CN(c2cc(OC)ccc2OC)S(C)(=O)=O)CC1,-19%,1%,5%,-3%,-2%,6%
COc1ccc(C2Nc3ccccc3C(=O)N2Cc2ccco2)cc1OC (configuration not stated),22µM*,8.9µM*,6%,.,.,?
CS(=O)(=O)N1CCC(C(=O)Nc2ccc(Cl)cc2Cl)CC1,0%,8%,.,.,-4%,.
COc1ccc(S(=O)(=O)N2CCCCC2C)cc1 (configuration not stated),-13%,-27%,1%,0%,0%,-13%
COCCNC(=O)CSc1cn(CC(=O)N2CCCCCC2)c2ccccc12,0.52µM*,?,0%,-5%,.,4%
COc1cccc(NC(=O)c2csc3c2CCCCC3)c1,16µM*,21µM*,-9%,-17%,.,0%
O=C(Oc1ccc2c(c1)OCC2=O)c1ccc(Cl)cc1,-10%,-2%,-1%,-2%,-12%,12%
CCOC(=O)/C=C/C(=O)Nc1ccccc1C(=O)NC1CCCCC1,?,?,-2%,-4%,-12%,5%
CCn1c(C)c(C2=CCN(S(=O)(=O)c3ccc(C)cc3)CC2)c2ccccc21,18µM*,?,4%,-4%,-14%,-21%
O=c1[nH]c2ccccc2[n+]([O-])c1-c1ccccc1,6%,2%,5%,-11%,-9%,12%
CCOP(=O)(Nc1ccc2oc(=O)c3ccccc3c2c1)OCC,?,?,.,-12%,9%,-4%
COc1ccc(-c2nc3c(c4c2C[C@H](c2ccccc2)OC4)CN(C(=O)Cc2cccs2)CC3)c(C)c1,.,.,11%[12.3 µM],.,.,.
COc1cc(CN(C(=O)c2oc3ccccc3c2C)C2CCS(=O)(=O)C2)cc(OC)c1OC (configuration not stated),?,?,0%,-2%,.,5%
